Measurements: PubChem BioAssay AID504766 (The Scripps Research Institute Molecular Screening Center, 2011)
Hit rate of the full screen: of about 340,000 compounds, about 3,400 (1%) were called active. The sample holds actives, similar compounds and a random draw of the others, so the mix is not that of the screen.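 Rule for the calls: active = inhibition above the mean over all tested compounds plus 3 SD (cut at about 4.2% in these data); inactive = the rest.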

target: Nuclear receptor subfamily 0 group B member 1 (Homo sapiens) (UniProt P51843); experiment: DAX1 (NR0B1) inhibitors, primary screen, cell-based, HEK293, Gal4-DAX1, luciferase luminescence (AID 504766); details: HEK293 Gal4-DAX1 luciferase reporter, at 6.75 µM, hits give high values;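 note: 0% = DAX1-transfected cells with DMSO and 100% = empty-vector control cells with DMSO; inhibition shows as a rise in luminescence from relieved DAX1 repression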
Sequence (P51843 207-470 limits assumed): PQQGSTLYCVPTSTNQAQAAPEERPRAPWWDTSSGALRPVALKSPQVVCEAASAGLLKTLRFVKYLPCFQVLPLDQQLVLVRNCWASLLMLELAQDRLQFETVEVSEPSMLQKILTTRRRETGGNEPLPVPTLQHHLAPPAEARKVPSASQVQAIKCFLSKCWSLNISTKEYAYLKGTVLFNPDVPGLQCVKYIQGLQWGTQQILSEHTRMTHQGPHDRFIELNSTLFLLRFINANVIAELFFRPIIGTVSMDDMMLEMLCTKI

| Structure (SMILES) | inhibition |
| --- | --- |
| COc1ccc(N2CCN(C(=O)CCc3nc(-c4ccc(C)cc4)no3)CC2)cc1 | -0.22% (inactive) |
| CCN(CC)N=Nc1cccc(NC(C)=O)c1 | 8.01% (active) |
| COc1ccc(CCNC(=O)CN(c2ccccc2)S(=O)(=O)c2ccccc2)cc1 | -1.2% (inactive) |
| CC(OC(=O)c1cccnc1Cl)C(=O)NC1CCCCC1 (configuration not stated) | 2.75% (inactive) |
| O=C(Nc1ccccc1N1CCOCC1)c1csc2c1CCCC2 | -0.73% (inactive) |
| CC(=O)c1ccccc1NC(=O)COC(=O)C1COc2ccccc2O1 (configuration not stated) | 0.71% (inactive) |
| COc1ccc(/C=C2\N=C3CCCN3C2=O)cc1 | 4.84% (active) |
| Cc1ccc(/C(N)=N/OC(=O)COc2ccc(Cl)c(C)c2)cc1 | -0.49% (inactive) |
| COc1cccc(NC(=O)CN(C)C(=O)c2cc(Cl)nc3ccccc23)c1 | -0.56% (inactive) |
| CCOc1ccc(NC(=O)c2cc(C)nc3ccccc23)cc1 | 0.49% (inactive) |
| COc1ccccc1C(=O)NC(=S)Nc1ccc(N2CCOCC2)cc1 | 0.43% (inactive) |
| COc1cc(C(=O)OCCCN2CCOCC2)cc(OC)c1OC | 0.71% (inactive) |
| Cc1csc(NC(=O)CN2CCCCCC2)n1 | 1.37% (inactive) |
| C=CCOc1ccccc1/C=N/NC(=O)Cc1ccccc1 | 0.28% (inactive) |
| CCN(CC)C(=O)CSc1ncnc2c1cnn2-c1ccccc1 | 0.89% (inactive) |
| O=C(Nc1ccc2c(c1)[C@@H]1C[C@@H](CC(=O)N3CCCCC3)O[C@@H](CO)[C@@H]1O2)NC1CCCCC1 | 0.47% (inactive) |
| NS(=O)(=O)c1ccccc1NC(=O)c1c(O)c2ccccc2[nH]c1=O | 4.59% (active) |
| CCOC(=O)c1cn[nH]c1NC(=S)Nc1ccccc1 | 6.19% (active) |
| CC1=C(C(=O)N2CCOCC2)CC(CC(=O)NCC2CCCCC2)C(=O)N1Cc1ccc(F)cc1 (configuration not stated) | 0.65% (inactive) |
| CC(C)Sc1ncnc2c1cnn2-c1ccccc1 | 6.85% (active) |
| Cc1[nH]c2ccccc2c1C(=O)C(=O)NCc1nnnn1-c1cccc(F)c1 | -0.63% (inactive) |
| COc1ccc(/C=C2\SC(=S)N(CCC(=O)N3CCOCC3)C2=O)cc1OC | -0.88% (inactive) |
